High-throughput results deposited in PubChem by NMMLSC.
In the library only some 1.2% were active in any assay of this set; here they are far more common.
GSH fluor: compound fluoresces at 488/530 nm on GSH beads. GSH beads flow cytometry, compound fluorescence 488/530 nm; stronger effect = higher value. fluorescence (KMESF) at 10 µM. 0.25% of 190,000 active. AID 1776; in the data active = fluorescence above about 89;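 also: glutathione beads carrying GST-tagged Bcl family fusion proteins plus one bare bead set; values are compound well signal with DMSO vehicle wells as background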
RGS7-Gao reg: human RGS7-Galphao interaction regulation; Multiplexed bead flow cytometry, RGS7-Galphao binding; actives lie on both sides; binding response (% of control), % at 10 µM; AID 1439; 0.35% of 220,000 active; in the data active = binding response below about 49% or above about 150%; inconclusive = no clear call, values can overlap the other calls; inactive = in between;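 also: fluorescent Galphao held in activated GDP-AlF4 state binding bead-coupled RGS7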
RGS4-Gao reg: modulates binding of RGS4 to human Galphao; Multiplexed bead flow cytometry; actives lie on both sides; P09471; 0.33% of 220,000 active; AID 1415; binding response (% of control), % at 10 µM; in the data active = binding response below about 49% or above about 150%; inactive = in between;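 also: fluorescent Galphao activated with aluminum fluoride binding bead-coupled RGS4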
Avidin bead fluor: avidin bead compound fluorescence profile; Avidin beads, compound fluorescence 488/530 nm, flow cytometry; stronger effect = higher value; fluorescence (KMESF) at 10 µM; 0.38% of 220,000 active; in the data active = fluorescence above about 47
RGS8-Gao reg: human RGS8-Galphao interaction regulation; P09471; multiplexed bead flow cytometry, RGS8-Galphao binding; actives lie on both sides; response (percent of control binding), % at 10 µM; 0.34% of 220,000 active; in the data active = response below about 60% or above about 140%; inactive = in between;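 also: Galphao activated as the GDP aluminium fluoride complex binding bead-coupled RGS8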
RGS16-Gao: regulators of human RGS16-Galphao interaction; O15492+P09471; bead-based flow cytometry RGS16-Galphao binding, fluorescence; actives lie on both sides; binding response (% of control), % at 10 µM; 0.38% of 220,000 active; AID 1441; call rule not given here;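 also: Galphao activated by GDP with aluminum fluoride before binding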
Target sequence (O15492 whole entry, looked up): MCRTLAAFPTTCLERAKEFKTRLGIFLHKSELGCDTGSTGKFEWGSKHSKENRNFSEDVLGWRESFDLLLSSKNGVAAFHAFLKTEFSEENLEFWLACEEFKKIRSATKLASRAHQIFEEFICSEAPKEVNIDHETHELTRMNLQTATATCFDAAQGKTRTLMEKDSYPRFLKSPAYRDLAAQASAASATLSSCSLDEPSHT
Target sequence (P09471 whole entry, looked up): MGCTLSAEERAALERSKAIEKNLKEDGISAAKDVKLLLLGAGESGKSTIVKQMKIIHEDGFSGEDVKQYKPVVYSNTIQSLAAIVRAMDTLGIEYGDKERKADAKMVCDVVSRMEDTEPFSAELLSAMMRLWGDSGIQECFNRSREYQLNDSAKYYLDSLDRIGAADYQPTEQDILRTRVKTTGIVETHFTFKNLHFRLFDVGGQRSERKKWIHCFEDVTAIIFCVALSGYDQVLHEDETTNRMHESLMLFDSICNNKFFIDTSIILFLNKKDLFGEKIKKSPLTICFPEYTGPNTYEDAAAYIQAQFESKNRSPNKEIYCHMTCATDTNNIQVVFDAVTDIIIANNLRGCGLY
Active calls of the source: *; u = inconclusive; x = no result given; [ ] = remark or other dose.

SMILES	GSH fluor	RGS7-Gao reg	RGS4-Gao reg	Avidin bead fluor	RGS8-Gao reg	RGS16-Gao
O=C(CN1CCN(c2ncc(C(F)(F)F)cc2Cl)CC1)NC(=O)NCc1ccccc1	11	102.7	101.7	21	102.0	106.6
O=C(CN1CCN(c2ccccn2)CC1)Nc1ccc(Oc2ccccc2)cc1	18	97.9	103.9	13	104.1	106.6
C/C(O)=c1/ccc2cccc3nc(C)nc1c23	17	104.1	99.0	48*	96.4	99.4
CC1CCN(S(=O)(=O)c2ccc(S(=O)(=O)NCc3ccccc3)cc2)CC1	44	97.0	93.0	4	100.9	103.1
O=C(C1CCN(S(=O)(=O)N2CCC3(CC2)OCCO3)CC1)N1CCC(Cc2ccccc2)CC1	28	298.1*[activator]	387.4*[activator]	233*	116.6	526.2*[activator]
Clc1ccc(/C=C/c2ncc3ccccn23)cc1	13	95.6	98.5	7	99.1	94.0
COc1ccc(/C=C/C(=O)NC(=S)NCc2ccccc2)cc1OC	x	u	104.3	9	101.9	101.8
CCOc1ccc2oc(C(=O)OC(C(=O)NC(N)=O)C(C)C)c(C)c2c1 (configuration not stated)	x	u	100.3	10	99.5	99.0
O=C(COC(=O)c1ccccc1Oc1ccccc1)NCc1ccco1	263*	97.2	90.7	7	100.7	92.4
Cc1ccccc1CSCC(=O)NC(=O)NCc1ccco1	261*	91.7	90.6	6	101.3	103.7
S=C(Nc1cccc2ccccc12)NN1CCOCC1	24	115.7	117.5	47*	104.1	115.6
NS(=O)(=O)c1ccc(CCNC(=O)c2cncc(Br)c2)cc1	21	109.8	98.8	50*	97.8	94.8
O=C(CSc1ccccn1)c1ccc(F)cc1	6	90.5	87.0	5	89.2	91.9
COc1ccc(CCN(Cc2cc3ccc(C)cc3n3nnnc23)C(C)=O)cc1OC	12	100.7	98.1	11	100.6	98.8
CCCc1cc(=O)[nH]c(SCC(=O)Nc2ccc(OC(F)F)cc2)n1	260*	103.2	102.9	7	103.1	103.0
COc1ccc(N=C2S/C(=C\c3ccc(N4CCOCC4)o3)C(=O)N2CCc2c[nH]c3ccccc23)cc1	113*	95.5	99.1	23	90.9	97.4
COc1ccc(CNC(=O)C2CC(c3ccccc3[N+](=O)[O-])=NO2)cc1 (configuration not stated)	13	99.8	99.1	32	102.8	99.3
Cc1ccc(C(=O)NC2c3ccccc3-c3ccccc32)cc1	19	142.8	106.6	60*	100.2	99.2
COC(=O)c1cc(OC)c(OC)cc1NC(=O)c1cc(C(C)(C)C)oc1C	x	u	96.9	3	102.0	100.3
S=C(NCc1ccc2[nH]c3c(c2c1)CCCC3)Nc1ccccc1	17	50.3	49.1*	3	70.0	55.3
COC(=O)c1sc2nc(CN3CCOCC3)nc(N3CCOCC3)c2c1C	33	105.5	111.8	9	100.9	111.0
O=c1c2c(C(F)(F)F)cc(C(F)(F)F)nc2[nH]n1-c1ccccc1	89*	101.7	105.8	5	99.3	97.2
COc1ccc(OC)c(C(=O)c2coc3ccc(O)cc23)c1	88*	107.0	103.2	13	100.9	103.7
CCC(=O)NC(Nc1ncc(C)s1)(C(=O)OC)C(F)(F)F (configuration not stated)	124*	101.8	102.8	8	102.5	104.5
CCOC(=O)c1[nH]c2ccc(OC)cc2c1NC(C)=O	15	120.7	106.3	62*	100.6	101.8
CCc1nnc(SCc2ccc(C(=O)OC)o2)n1N	258*	99.8	101.4	7	97.8	104.1
CCOC(=O)C(=CNNc1ccccc1)C(=O)OCC	x	u	97.2	6	98.2	96.8
Nc1nc(-c2ccc(F)cc2)cc(C(F)(F)F)n1	11	99.3	102.3	10	100.7	101.9
CN1CCN(C(=O)C(C(=O)c2ccc(F)cc2)n2ccccc2=O)CC1 (configuration not stated)	35	116.1	108.0	59*	106.9	113.3
